# HPGD inh: qHTS Assay for Inhibitors of HPGD (15-Hydroxyprostaglandin Dehydrogenase); 150,000 compounds, 4.3% hits; purified HPGD, NADH fluorescence kinetic, PGE2 substrate; AID 894, 2007; Potency, µM, most hits filed as inhibitors; 15-hydroxyprostaglandin dehydrogenase [NAD(+)] (Homo sapiens), P15428
# Target sequence (P15428 whole entry, looked up): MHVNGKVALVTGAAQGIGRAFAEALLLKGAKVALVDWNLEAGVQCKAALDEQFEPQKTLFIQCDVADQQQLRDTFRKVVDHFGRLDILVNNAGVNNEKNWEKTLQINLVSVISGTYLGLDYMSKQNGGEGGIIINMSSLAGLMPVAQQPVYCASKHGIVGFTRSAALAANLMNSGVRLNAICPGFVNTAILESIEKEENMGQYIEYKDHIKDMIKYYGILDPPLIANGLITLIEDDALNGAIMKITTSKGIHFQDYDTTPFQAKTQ
#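 20 nM HPGD preincubated 15 min at room temperature with compound in 50 mM Tris-HCl pH 8, 0.01% Tween 20. Started with 1 mM NAD+ and 30 uM prostaglandin E2; NADH fluorescence (360/450 nm) read 5 times over 30-s intervals, last minus first.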
# HTT cytoprotect: qHTS Multiplex Assay to Identify Dual Action Probes in a Cell Model of Huntington: Cytoprotection (ATP). PC12 HTT-Q103 induced, cytoprotection, ATP luminescence, 40 h. Potency, µM (doses to about 56.4 µM), most hits filed as activators. 230,000 compounds, 0.14% hits; active = well fitted curve in the direction sought with a large enough effect; inconclusive = small, poorly fitted or top-dose-only effect, or another doubt; inactive = no such curve, though single readings can be large; an effect the other way counts as inactive or inconclusive; also: nearly all actives have a fitted effect of over 45% in size
#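 Quantitative HTS on tebufenozide-induced (100 nM) PC12 cells expressing HTTQ103 exon 1–GFP; compounds tested as a concentration series; survival measured via cellular ATP.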
# ALDH1A1 block: qHTS Assay for Inhibitors of Aldehyde Dehydrogenase 1 (ALDH1A1) | Aldehyde dehydrogenase 1A1 (Homo sapiens), P00352 | Purified ALDH1A1, NADH fluorescence, propionaldehyde substrate | Potency, µM (top dose mostly 75.3 µM), actives largely listed as inhibitors | 220,000 compounds, 7.3% hits | AID 1030, 2008
# Target sequence (P00352 whole entry, looked up): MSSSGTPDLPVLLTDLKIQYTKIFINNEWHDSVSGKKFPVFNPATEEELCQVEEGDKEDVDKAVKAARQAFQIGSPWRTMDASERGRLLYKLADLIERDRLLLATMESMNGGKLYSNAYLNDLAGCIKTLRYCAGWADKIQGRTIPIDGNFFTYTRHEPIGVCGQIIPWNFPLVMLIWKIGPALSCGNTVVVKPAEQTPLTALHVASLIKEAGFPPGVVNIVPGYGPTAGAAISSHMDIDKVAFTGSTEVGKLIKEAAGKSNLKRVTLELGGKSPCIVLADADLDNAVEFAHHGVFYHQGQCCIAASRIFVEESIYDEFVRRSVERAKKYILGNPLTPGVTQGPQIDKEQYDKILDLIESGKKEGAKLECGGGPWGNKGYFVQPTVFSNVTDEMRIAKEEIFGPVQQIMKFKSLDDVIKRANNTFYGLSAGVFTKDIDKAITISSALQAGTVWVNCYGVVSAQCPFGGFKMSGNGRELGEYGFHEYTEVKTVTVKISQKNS
# JMJD2E inh: qHTS Assay for Inhibitors of Human Jumonji Domain Containing 2E (JMJD2E); JMJD2E catalytic domain, FDH-coupled NADH fluorescence (FDH is formaldehyde dehydrogenase); Potency, µM (series often up to 57.1 µM), hits mostly inhibitors; 230,000 compounds, 1.6% hits; Lysine-specific demethylase 4E (Homo sapiens), B2RXH2; also: nearly all actives have a fitted effect of over 50% in size
# HttQ103 aggreg: qHTS Multiplex Assay to Identify Dual Action Probes in a Cell Model of Huntington: Aggregate Formation (GFP); Potency, µM (highest dose often 46.1 µM), hits mostly inhibitors; 220,000 compounds, 1.1% hits; PC12 HttQ103-GFP aggregates, Acumen cytometry, 40 h; active = well fitted curve in the direction sought with a large enough effect; inconclusive = small, poorly fitted or top-dose-only effect, or another doubt; inactive = no such curve, though single readings can be large; an effect the other way counts as inactive or inconclusive; also: nearly all actives have a fitted effect of over 60% in size
#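 Steps: seed 1500 PC12 HTTQ103-GFP cells/well; add tebufenozide, 100 nM final; add compound titration; add ATPLite reagent; quantify GFP aggregates by laser scanning cytometry.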
# CBFb RUNX1 block: qHTS Assay for Compounds Blocking the Interaction Between CBF-beta and RUNX1 for the Treatment of Acute Myeloid Leukemia | Potency, µM (highest dose often 59.8 µM), actives largely listed as inhibitors | AlphaScreen CBFb-His/RUNX1-biotin binding, biochemical | AID 1477, 2009 | Runt-related transcription factor 1 (Homo sapiens) + Core-binding factor subunit beta … | 230,000 tested, under 10 active; active = well fitted curve in the direction sought with a large enough effect; inconclusive = small, poorly fitted or top-dose-only effect, or another doubt; inactive = no such curve, though single readings can be large; an effect the other way counts as inactive or inconclusive
#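 Bead-based AlphaScreen assay; binding partners His-tagged CBF-beta and biotinylated RUNX1 at 30 nM each. Compound exposure 15 min after a 20-min protein preincubation; bead step 90 min; all steps at room temperature.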
# Numbers stand for hits; n = inactive; u = inconclusive; x = no result given; [ ] = dose if it differs, or a comment. Compounds with a hit are over-represented: about 9.8% of the library has one in this group of screens. Unless noted, calls follow the shape of the dose curve; as a rule, active = well fitted inhibition curve with a large enough effect (not every such curve was filed as active); inconclusive = small, poorly fitted or top-dose-only effect, or another doubt; inactive = no such curve, though single readings can be large or run the other way.
SMILES,HPGD inh,HTT cytoprotect,ALDH1A1 block,JMJD2E inh,HttQ103 aggreg,CBFb RUNX1 block
NNC(=O)c1ccc(Cn2cc(Cl)cn2)cc1,n,x,11µM,u,n,n
c1csc(-c2nn3c(-c4ccncc4)nnc3s2)c1,n,n[0.074 µM],n,n,n,n
Cc1cccc(C)c1OCC(=O)Nc1ccccc1C(F)(F)F,x,n,n,n,n,n
Cc1nc(SCC(=O)c2ccccc2)n[nH]1,u,n,22µM,u,n,n
CCOC(=O)c1c(-c2ccc(C)o2)csc1NC(=O)CN1CCC(C(N)=O)CC1,x,n,25µM,n,n,n
Cc1ncc([N+](=O)[O-])n1CC(=O)Nc1ccc2c(c1)OCO2,x,x,n,n,n,n
COC(=O)c1ccc(Cn2nc(C)c(Cl)c2C)o1,n,n,28.2µM,n,n,n
COc1ccc(N=C2C(=O)N3c4c(cccc42)C(C)=CC3(C)C)cc1,n,n[10 µM],2µM,n,n,u
CCNC(=S)Nc1ccc(N2CCCCC2)cc1,x,u,25µM,u,n,n
O=C(Cc1ccccc1)Nc1nnc(SCC(=O)NC2CCCC2)s1,x,n,n,n,n,n
Cn1c(=O)c2c(nc(NCc3ccccc3)n2Cc2ccc(F)cc2)n(C)c1=O,n,n[10 µM],n,n,20µM,n
COc1ccc(C(=O)c2cc([N+](=O)[O-])ccc2N2CCN(C)CC2)cc1,x,n,5µM,1µM,n,n
COc1ccc(N2CC(O)=C(c3nc(C)cs3)C2=N)cc1,n,n[10 µM],20µM,n,n,n
Cc1ccc(SCC(=O)NCc2ccc(F)cc2)cc1,x,n,n,n,n[9.22 µM],n
CCn1c(SCC(=O)c2ccc(O)c(O)c2)nnc1-c1ccccc1OC,n,n,n,22µM,u,n
NC(=O)C1=C[C@@H](c2csc3ccccc23)C[C@@H](OCCCCO)O1,x,n[10 µM],n,u,n[9.22 µM],n
C=C1C(=O)C=C2CN(C(=O)c3ccccc3)[C@@](Cc3ccc(F)cc3)(C(=O)OC)[C@@H]12,16µM,n,n,u,5µM,n[2.36 µM]
CCCCOc1ccc(C(=O)N2CC(C)OC(C)C2)cc1 (stereo not given),u,n,0.079µM,n,n,n
CCn1c(SCC(=O)c2ccc(F)cc2)nnc1-c1ccoc1C,u,n[10 µM],22µM,n,n,n
C/C(CC(=O)NC(C)(C)C)=N\NC(=O)COc1ccc(C)cc1Br,x,n,14.1µM,n,n,n
Cc1ccc2c(c1)C(c1ccccc1)C(=O)O2 (stereo not given),x,n[10 µM],x,n,n[9.22 µM],n
CCOC(=O)C1(C)NC(c2ccc(OC)cc2OC)C2C(=O)N(c3cccc(OC)c3)C(=O)C21 (stereo not given),n,n[10 µM],n,n,n,n
CC(CCc1ccccc1)NC(=O)c1nnc(Cc2ccc(Cl)cc2)o1 (stereo not given),n,n[10 µM],n,n,n,n
O=C1C=C(c2ccccc2)CC(c2cccs2)C1n1cnc([N+](=O)[O-])c1 (stereo not given),n,n,u,n,n,n
O=C(c1ccccc1)c1ncc(C(F)(F)F)cc1Cl,32µM,n[10 µM],n,n,n,n
SMILES,HPGD inh,HTT cytoprotect,ALDH1A1 block,JMJD2E inh,HttQ103 aggreg,CBFb RUNX1 block
CCOc1cc2[nH]c(=S)n(CCCOC)c(=O)c2cc1OCC,n,u,u,n,4µM,n
CC(C)Nc1nc(NC(C)C)nc(N(C#N)CCOc2ccc(Cl)cc2Cl)n1,n,n[1.9 µM],n,n,u,n
O=C(c1ccccc1)c1cc([N+](=O)[O-])ccc1N1CCCC1,n,x,n,n,u,n
COCCn1c(SCC(=O)OC(C)C)nnc1-c1ccccc1,n,n,n,n,n,n
C[C@H]1C2=C3C(CC[C@H]4C(OCc5ccc(F)cc5C(F)(F)F)OC[C@](C)([C@@H]34)N(C(=O)OC(C)(C)C)C2)C(CO)C1CO (stereo not given in full),n,n,n,u,x,n
Cc1onc(-c2ccccc2Cl)c1C(=O)Nc1sc2c(c1C#N)CCC2,u,n[10 µM],u,n,11µM,n
COc1ccc(-c2cc(C(F)F)n3ncc(C(=O)Nc4cc(C)on4)c3n2)cc1,x,u,u,n,u,n
CC(C)(C)NC(=O)COC(=O)c1ccccc1C(=O)c1ccccc1,x,n,n,n,n,n
COc1cccc(CNc2ccc(S(N)(=O)=O)cc2)c1OC,n,n,n,n,n,n
COc1cc(C(=O)Nc2ccc(S(=O)(=O)N3CCc4ccccc43)cc2)cc(OC)c1OC,n,n,u,n,n,n
COC(=O)c1nnn(-c2nonc2N)c1COc1ccc(C=O)cc1OC,x,n,u,n,n,n
O=C(CSc1nnc(NC2CCCCC2)s1)Nc1ccc2c(c1)C(=O)c1ccccc1C2=O,x,n,13µM,n,u,n
CCC(C)(C)C1CCC(=NNC(=O)c2ccoc2C)CC1 (stereo not given),n,n,25µM,n,u,n
CCOC(=O)c1c(C)nc2c(c1-c1cc(OC)ccc1OC)C(=O)CC(C)(C)C2,x,n[10 µM],x,n,n[9.22 µM],n
CCOC(=O)c1cc2cc(CC(=O)c3ccc(OCC)cc3O)ccc2o1,n,n,n,n,n,n
CCN(CC)S(=O)(=O)c1ccc(S(=O)(=O)Nc2ccc3c(c2)oc2ccccc23)cc1,n,n,u,n,u,n
COc1ccccc1/C=N/N1C(=O)C(CC(=O)Nc2ccc([N+](=O)[O-])cc2OC)SC1=Nc1cccc(C)c1C (stereo not given),x,n,n,n,n,n
CN(C(=S)NC(=O)CCCOc1ccc(Cl)cc1Cl)c1ccccc1,11.2µM,n,17.8µM,n,n,n
CCc1nc(NCc2ccc3c(c2)OCO3)c2oc3ccccc3c2n1,n,n,13µM,n,u,n
Cc1nn(C)cc1S(=O)(=O)N1CCN(Cc2ccc(F)cc2Cl)CC1,x,n[10 µM],n,n,n[9.22 µM],n
CCN(CC)c1ccc(/C=N/NC(=O)c2ccco2)cc1,n,n[10 µM],10µM,u,u,n
COc1ccc(NC(=S)Nc2ccc3nsnc3c2)cc1,n,n[10 µM],22.4µM,n,n,n
CC(=O)N1CCC2(CCCN(c3ccncc3)C2)CC1,n,n,n,x,x,x
CC(=O)NCCNc1nc(-c2ccc(C(=O)N(C)C)cc2)nc2ccccc12,x,n,n,x,x,x
Cc1cccc(C)c1NC(=O)COC(=O)c1ccc(N2CCCC2)c([N+](=O)[O-])c1,n,n[10 µM],n,n,n,n
SMILES,HPGD inh,HTT cytoprotect,ALDH1A1 block,JMJD2E inh,HttQ103 aggreg,CBFb RUNX1 block
C=C1CSc2nc(=O)c3c4c(sc3n21)CCCC4,14µM,n,n,n,n,n
CCOc1ccc(S(=O)(=O)Nc2ccc(C(=O)N/N=C(\C)c3ccc(-n4ccnc4)cc3)cc2)cc1,n,n,16µM,n,n[9.22 µM],n
CCOc1ccc(OCC(=O)c2c(O)c3ccccc3oc2=O)cc1,13µM,n,8.9µM,u,n,n
COc1ccc(CCNC(=O)c2cc(=O)n(C)c(=O)n2C)cc1OC,x,n,n,n,n,n
O=S(=O)(O)n1ccnc1 (tested in a mixture with another compound),n,n[10 µM],n[13.5 µM],x,x,x
CC1CCN(S(=O)(=O)c2ccc3c(c2)oc(=O)n3CC(=O)NCc2ccc3c(c2)OCO3)CC1,n,n,n,n,8.9µM,n
Cc1ccc(S(=O)(=O)N2CCCCC2)cc1NC(=O)c1ccc2c(=O)n3c(nc2c1)CCCCC3,n,n[10 µM],14µM,n,n,n
